In the library only some 10% were active in any assay of this set; here they are far more common.
GLS inh = inhibitors of human glutaminase (GLS); GLS enzymatic activity, qHTS titration; hit rate 0.21% among 410,000; AID 624170; O94925; Potency, µM (highest dose often 45.5 µM), without a hit: top-dose activity change, negative = inhibition, usual class: inhibitors; also: % is scaled to controls: 0 for no effect and ±100 for the full control effect
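Glutamate formation by hKGA was monitored fluorometrically using coupled glutamate oxidase, HRP and Amplex Red. Substrate was added as 1 mM L-glutamine solution; incubation was 30 min at RT after an initial read.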
G9a inh = inhibitors of human histone lysine methyltransferase G9a. G9a H3K9 monomethylation, AlphaScreen, 2 h. Potency, µM (titrated, usually from 102 µM), for the others: at the highest dose activity, negative = inhibition, hits mostly inhibitors. Q96KQ7. hit rate 8.8% among 350,000; also: % is scaled to controls: 0 for no effect and ±100 for the full control effect; nearly all actives have a fitted effect of over 75% in size
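G9a (20 nM) was preincubated 15 min with compound, then reacted 2 h at room temperature with 500 nM biotin-H3K9 peptide and 20 µM SAM. Monomethyl-H3K9 detected by AlphaScreen using anti-H3K9me1 antibody.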
BAZ2B inh = inhibitors of human BAZ2B bromodomain; AID 504333; hit rate 4.4% among 360,000; AlphaScreen BAZ2B-H3K14Ac peptide displacement; Q9UIF8; Potency, µM (top dose mostly 114 µM), inactives show top-dose activity change, negative = inhibition, usual class: inhibitors; also: % is scaled to controls: 0 for no effect and ±100 for the full control effect; nearly all actives have a fitted effect of over 60% in size
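AlphaScreen displacement of biotin-H3(5-23)K14Ac peptide (50 nM final) from BAZ2B (50 nM final) in PBS pH 7.4, 0.01% Tween-20; complex preformed 30 min RT, then compounds (top 110 uM) 30 min RT, beads 20 min dark.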
HP1b binding inh = blocks HP1-beta chromodomain binding to methylated histone tails | P83916 | AlphaScreen HP1-beta / biotin-H3K9me3 peptide binding | Potency, µM (titrated, usually from 114 µM), for the others: at the highest dose activity change, negative = inhibition, actives largely listed as inhibitors | hit rate 0.56% among 390,000 | AID 540317; also: nearly all actives have a fitted effect of over 70% in size
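HP1-beta protein (50 nM final) preincubated 30 min at room temperature with biotinylated H3(1-18)K9me3 peptide (50 nM) in PBS pH 7.4, 0.01% Tween-20, then compound added for 30 min. AlphaScreen streptavidin donor/nickel chelate acceptor beads (10 ug/mL final), 30 min dark, luminescence read.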
JMJD2A Tudor inh = inhibitors of human JMJD2A Tudor domain. AlphaScreen JMJD2A-Tudor / H3K4me3 peptide binding. Potency, µM (doses to about 114 µM), inactives show at the top dose activity change, negative = inhibition, most hits filed as inhibitors. hit rate 4.4% among 390,000; also: % is scaled to controls: 0 for no effect and ±100 for the full control effect; nearly all actives have a fitted effect of over 50% in size
Target sequence (O75164 whole entry, looked up, the tested form may be a part): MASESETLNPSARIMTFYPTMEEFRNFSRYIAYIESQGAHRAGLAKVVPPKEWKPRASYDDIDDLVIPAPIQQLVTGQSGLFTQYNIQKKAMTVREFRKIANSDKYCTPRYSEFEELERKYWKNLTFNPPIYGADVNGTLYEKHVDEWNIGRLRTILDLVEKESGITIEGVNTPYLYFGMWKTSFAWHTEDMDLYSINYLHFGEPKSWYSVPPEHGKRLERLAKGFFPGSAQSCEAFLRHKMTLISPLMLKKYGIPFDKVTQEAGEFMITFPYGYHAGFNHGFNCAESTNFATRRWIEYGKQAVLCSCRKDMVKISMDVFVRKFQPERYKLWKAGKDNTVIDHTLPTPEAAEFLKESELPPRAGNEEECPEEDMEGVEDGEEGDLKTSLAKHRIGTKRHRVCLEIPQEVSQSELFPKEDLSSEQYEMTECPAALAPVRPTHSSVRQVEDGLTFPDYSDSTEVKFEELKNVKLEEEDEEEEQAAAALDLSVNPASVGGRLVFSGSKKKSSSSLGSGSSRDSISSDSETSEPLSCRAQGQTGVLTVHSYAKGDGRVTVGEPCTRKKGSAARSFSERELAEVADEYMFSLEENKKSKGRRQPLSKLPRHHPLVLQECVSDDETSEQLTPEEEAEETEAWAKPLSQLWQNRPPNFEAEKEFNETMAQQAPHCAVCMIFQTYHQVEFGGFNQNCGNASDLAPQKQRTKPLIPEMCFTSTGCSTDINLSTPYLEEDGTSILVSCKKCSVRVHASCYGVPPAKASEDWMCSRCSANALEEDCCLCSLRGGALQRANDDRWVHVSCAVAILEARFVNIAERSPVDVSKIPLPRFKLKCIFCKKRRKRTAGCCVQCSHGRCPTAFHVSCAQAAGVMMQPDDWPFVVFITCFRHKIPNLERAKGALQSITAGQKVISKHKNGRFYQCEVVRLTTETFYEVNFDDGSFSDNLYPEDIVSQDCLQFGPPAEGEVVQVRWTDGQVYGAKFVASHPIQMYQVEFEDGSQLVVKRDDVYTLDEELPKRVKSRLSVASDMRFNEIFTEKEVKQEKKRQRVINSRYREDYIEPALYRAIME
Active calls of the source: *; ? = inconclusive; · = not tested or not shown; [ ] = remark or other dose. Calls follow the shape of the dose curve; as a rule, active = well fitted curve in the direction sought with a large enough effect; inconclusive = small, poorly fitted or top-dose-only effect, or another doubt; inactive = no such curve, though single readings can be large; an effect the other way counts as inactive or inconclusive. Potency is read from the fitted curve at half-maximal effect.

SMILES	GLS inh	G9a inh	BAZ2B inh	HP1b binding inh	JMJD2A Tudor inh
COC(=O)c1ccc(NC(=O)Cn2nc(C)c3ccccc3c2=O)cc1	-6.7%	27.2%[59 µM]	-6.4%	50.1%	3.8%
CC(C)COC(=O)Nc1nnc(SCc2ccccc2F)s1	2.8%	-6.9%[59 µM]	-6.5%	23.4%	-15.8%
COc1cccc(/C=N/N2CCN(Cc3ccccc3)CC2)c1O	?	·	?	-12.0%	?
COC(=O)Cc1c(C)[nH]n(-c2cc(Cl)cc(Cl)c2)c1=O	-2.5%	39.8µM*	?	14.2%	-13.7%
O=C(COC(=O)c1c2c(nc3ccccc13)CCN(Cc1ccccc1)C2)Nc1c(F)cccc1F	8.5%	14.9%[59 µM]	-38.7%	6.0%	?
Cc1ccc(CN(Cc2ccco2)C(=O)COc2ccc(C(C)C)cc2)cc1	0.5%	-48.5%[59 µM]	57.0%	91.0%	33.0%
O=C(c1cccc(F)c1)N1CCN(C(=O)C2CC2)CC1	-16.5%	6.3%[59 µM]	4.5%	58.7%	-1.4%
Cc1ccc(NC(=O)c2ccc(-n3c(C)nnc3C)cc2)cc1F	-3.4%	9.1%[59 µM]	0.7%	11.8%[57 µM]	-4.8%
CSC1CCCCC1(O)CSc1nc2c(cc1C#N)CCCC2 (centres undefined)	-2.6%	2.51µM*	3.4%	?	20µM*
CC(C)OP(=O)(OC(C)C)C1(O)C(=O)Nc2ccc(Br)cc21 (centres undefined)	4.1%	17.4%[0.501 µM]	-10.0%	31.2%	1.9%
O=C(Nc1nc(-c2ccccc2)cs1)c1ccc(=O)[nH]c1	0.6%	-45.9%	·	5.7%	-30.7%
COC(=O)c1sccc1NC(=S)Nc1cc(C)ccc1OC	1.4%	50.1µM*	·	12.1%	?
N#Cc1ccccc1CSc1ccccn1	9.5%	?	22.8%	39.1%	-5.8%
O=C(Nc1ccccc1)c1nnsc1S(=O)c1ccc(Cl)cc1 (centres undefined)	?	?	-36.2%	-32.2%	?
O=C1N=c2ccccc2=C1c1c(O)n(-c2cccc(F)c2)[nH]c1=O	?	3.98µM*	?	?	?
Cc1nnc(NC(=O)c2ccccc2C(=O)O)s1	19.0%	-23.1%	-9.6%	21.7%	-22.3%
COc1cccc(-c2ccc(-c3noc(-c4cccs4)n3)c(OC)n2)c1	7.8%	1.26µM*	2.3%	12.3%	27.8%
OC(COCc1ccccc1)CN1CCN(c2ccccc2)CC1 (centres undefined)	46.7%	?	?	48.6%	?
Cc1cc(N2C(=O)C(O)=C(C(=O)c3cc4ccccc4o3)C2c2cccc(Br)c2)no1 (centres undefined)	?	8.8%[0.0925 µM]	?	-14.2%[57 µM]	?
COc1cccc(N=CC=C2OC(C)(C)C(C)(C)O2)c1	5.2%	35.5µM*	0.9%	38.0%	-20.3%
CCOC(=O)c1c(NC(=O)c2ccccc2C(=O)O)sc2c1CCCC2	-7.6%	3.7%	-2.3%	17.9%	-17.2%
COc1ccc(/C=C/c2cc(OC)cc(=O)o2)cc1	·	29.5%[59 µM]	·	·	·
Cc1cccc(C)c1NC(=O)Cn1c(=O)n(Cc2ccc(C(=O)NCc3ccco3)cc2)c(=O)c2sccc21	-0.9%	?	?	31.4%	-14.0%
CO/N=C/c1ccc(N2CCN(C(=O)c3ccc(Cl)cc3Cl)CC2)c([N+](=O)[O-])c1	-0.2%	20µM*	?	-38.7%	?
O=C(Nc1ccc(Cl)c(C(=O)N2CCOCC2)c1)c1ccccc1	-11.2%	44.7µM*	0.7%	31.7%	-3.9%
SMILES	GLS inh	G9a inh	BAZ2B inh	HP1b binding inh	JMJD2A Tudor inh
O=C(c1ccco1)N1CCN(C2CN(C3CCCC3)S(=O)(=O)C2)CC1 (centres undefined)	2.5%	·	·	·	·
COCOCCn1cc(CN2CCS(=O)(=O)N(Cc3ccc(-c4ccncc4)cc3)C(C)C2=O)nn1 (centres undefined)	0.3%	·	·	·	·
CN1CCc2c(sc(NC(=O)c3cc4cc([N+](=O)[O-])ccc4s3)c2C(N)=O)C1	·	25.1µM*	?	·	·
NC(=S)NN=Cc1nccc2c(N)cccc12	26.6%	·	·	·	·
Cc1cc(SCC(=O)N/N=C/c2ccc(O)c(O)c2)c(C)cc1Br	60.4%	25.1µM*	?	-5.8%	-34.2%
Cc1ccc(OCc2nc(C#N)c(NCCCn3ccnc3)o2)cc1	15.8%	?	50.1µM*	-19.7%	7.6%[11.4 µM]
O=C(O)c1ccc(NC(=S)NC(=O)c2ccc(-c3ccc(Br)cc3)o2)cc1	201.9%	39.8µM*	39.8µM*	56.2µM*	15.8µM*
Cc1ccccc1SCC(=O)OCC(=O)Nc1ccc(N(C)C)cc1	18.4%	12.6µM*	39.8µM*	?	44.7µM*
N#CC(C#N)=NNc1ccc(S(=O)(=O)N2CCCCC2)cc1	-3.7%	10µM*	?	-35.3%	39.8µM*
CC1Cc2ccccc2N1CC(=O)Nc1cccc(S(N)(=O)=O)c1 (centres undefined)	-9.1%	0.2%	-11.9%	-0.5%	-22.3%
COc1ccc(CN(CC(=O)NC2CCCC2)C(=O)c2csnn2)cc1	-5.6%	-3.0%[59 µM]	6.2%	-14.7%	-1.4%
Cc1cc(=O)oc2cc(OCC(=O)NCCc3nc4ccccc4[nH]3)ccc12	-4.6%	50.1µM*	2.5%	14.7%	-13.4%
Cc1ccc(Nc2nc(-c3ccc(O)c(O)c3)cs2)nc1	?	15.8µM*	39.8µM*	?	31.6µM*
O=C(CSc1nnc(NC(=O)c2c(F)cccc2F)s1)NCc1ccco1	0.1%	44.7µM*	8.6%	18.9%	-15.5%
C=CCOc1ccc(/C(O)=C2/C(=O)C(=O)N(CCCn3ccnc3)C2c2ccco2)cc1 (centres undefined)	1.0%	20µM*	50.1µM*	18.0%	?
COc1ccc(/C=c2\s/c(=C(/C#N)C(=O)NCc3ccco3)n(-c3ccccc3)c2=O)cc1	-10.4%	-2.4%[59 µM]	7.7%	18.1%	-1.7%
CCN(CC)S(=O)(=O)c1cccc(C(=O)NCC2CCCCC2)c1	?	-8.7%	1.9%	7.8%	28.2µM*
C/C(=N/NC(N)=S)c1ccc(Br)s1	20.0%	15.8µM*	-17.0%	11.7%	-35.0%
CN(C)c1ccc2c(c1[N+](=O)[O-])Cc1ccccc1-2	4.9%	·	·	?	15.8µM*
COc1ccc(C(=O)N2CCN(c3ccc(NC(=O)Cc4ccccc4)cc3)CC2)cc1	-7.5%	·	-1.6%	19.3%	-13.6%
C#CCOCCOCCOCCNc1nc(N2CCN(C(=O)[C@H](CCCN=C(N)N)n3cc(C(N)[C@@H](C)CC)nn3)CC2)nc(N2CCN(C(=O)[C@H](CC(N)=O)n3cc([C@@H](N)C(C)C)nn3)CC2)n1 (some centres undefined)	9.8%	·	·	15.5%	79.4µM*
Cc1cc(OCCOCCNC(C)C)cc(C)c1Cl	-1.2%	?	79.4µM*	-18.1%	3.16µM*
COc1ccc(C(NC(=O)/C=C\c2ccco2)c2ccc(OC)c(OC)c2)cc1 (centres undefined)	-11.3%	25.1µM*	-33.3%	-40.4%	50.1µM*
Cc1ccccc1OCCOC(=O)c1nc2nccc(C)n2n1	6.2%	-23.0%	·	33.7%	13.4%
O=C(NCCS(=O)(=O)NCc1ccccn1)c1ccccc1	4.3%	61.4%	4.4%	-2.4%	2.82µM*
CC(=O)C1=C(O)C(=O)N(c2ccc(O)cc2)C1c1cccc([N+](=O)[O-])c1 (centres undefined)	23.9%	50.1µM*	4.1%	21.9%	-6.8%
CCN(CC)C(=O)c1sc(N)c(C(=O)OC(C)C)c1C	7.3%	11.2µM*	6.2%	-12.3%	-22.9%

From PubChem BioAssay
